These results are taken from PubChem BioAssay AID624133 (Broad Institute, 2012).

Hit rate of the full screen: of about 1,600 compounds, about 1,300 (81%) were called active. The rule behind the calls is not given here. The set was probably picked from earlier hits. The list is a sample of the results. Results with a measured potency or affinity are listed apart.

The assay in a line: non-specific 3'UTR reporter inhibition in Clone20-Shn3RL – cell-based, Renilla luciferase, cherry-picked, counter-screen for Shn3 inhibitor project, dose response (AID 624133).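 Note: 0% = neutral control wells and -100% = positive control wells.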 To be noted: Clone20-Shn3RL cells, Renilla luciferase luminescence, 24 h; at 35 µM (top of the series) unless noted. For orientation: Counterscreens check selectivity or assay interference.
`CCOc1cc(C)c(S(=O)(=O)Nc2ccc3cn[nH]c3c2)cc1C`: the activity change, negative = inhibition was 0%.
As for `Cc1ccc(NC(=O)C2CCCN(S(=O)(=O)c3c(C)noc3C)C2)cc1` (stereo unspecified), the figure is -19.4%; as for `COc1ccc(C(=O)NCCN(C)C)c2nc3ccccc3cc12`, 66.5%; as for `COc1ccccc1/C=C1\CCCC2=C1Nc1nnnn1C2c1ccccc1OC` (stereo unspecified), -110%.
As to `CCn1c(C)cc(C(=O)COC(=O)c2ccccc2[N+](=O)[O-])c1C`, the activity change, negative = inhibition was -13.6%.
`COc1ccc(-c2nsc3c(N4CCCCC4C)ncnc23)cc1` (stereo unspecified): the activity change, negative = inhibition was -16.7%.
As for `O=C(CN1C(=O)C2CCCCC2C1=O)NC1CCCc2ccccc21` (stereo unspecified), the figure is -10%; as for `C[C@@H]1CCCCO[C@H](CN(C)Cc2ccccc2)[C@@H](C)CN([C@H](C)CO)C(=O)c2cc(NC(=O)c3ccccc3)ccc2O1`, 33.3%.
On to `C[C@@H]1CN([C@@H](C)CO)C(=O)c2cc(NC(=O)Nc3ccc(F)cc3)ccc2O[C@@H]1CN(C)Cc1ccc(Oc2ccccc2)cc1`, for which the activity change, negative = inhibition was -20.8%.
As for `CN(Cc1ccccc1)C(=O)c1cccc(NC(=O)Cc2ccc([N+](=O)[O-])cc2)c1`, the figure is 230%; as for `COc1ccc2c(CC(=O)OCC(=O)N(C)c3c(N)n(Cc4ccccc4)c(=O)[nH]c3=O)coc2c1`, -12.5%; as for `CC(Oc1ccc(F)cc1)C(=O)N(CCC1=CCCCC1)c1c(N)n(Cc2ccccc2)c(=O)[nH]c1=O` (stereo unspecified), -25%.
As to `COc1ccc(CN2CCC(C(=O)Nc3ccc(Oc4cccnc4)cc3)CC2)c(C)c1C`, the activity change, negative = inhibition is -75%.
As for `CC(C)(C)C(=O)Nc1cc(S(=O)(=O)N2CCCCC2)ccc1N1CCCCC1`, the figure is 50%; as for `COc1cccc(-c2nc(NC3CCCC3)c3ccccc3n2)c1O`, -22.7%.
Then `COc1ccc(-n2ncc3c(N4CCCCC4)ncnc32)cc1`, with -75%; and `CCn1cc(CNCc2cn(-c3ccccc3C)nc2-c2ccc(OC)c(F)c2)cn1`, with 150%.
In the case of `Cc1ccc(C(=O)Nc2cnc3ccccc3c2)cc1`, the activity change, negative = inhibition was found to be 90%.
`CC(=O)c1cccc(NS(=O)(=O)c2ccc(-c3cnc(C4CC4)o3)cc2)c1`: the activity change, negative = inhibition was 8.33%.
Then `Cc1cccc(NS(=O)(=O)c2ccc(C3CCCCC3)cc2)c1`, with 0%; and `CCOC(=O)c1[nH]c(C)c(/C(O)=C2\C(=O)C(=O)N(CCCN3CCOCC3)C2c2cccs2)c1C` (stereo unspecified), with 70%.
With `O=C(CSc1nnc(Nc2ccccc2)s1)NC1CCS(=O)(=O)C1` (stereo unspecified), the activity change, negative = inhibition is 20.8%.
As for `CCOC(=O)c1cn(CC(=O)Nc2cccc(Cl)c2C)nn1`, the figure is 16.7%; as for `CCOC(=O)Cn1c(S(=O)(=O)Cc2ccccc2Cl)nc(-c2ccccc2)c1-c1ccccc1`, 110%; as for `CC1(C)CC(=O)c2c(nc(SCC(=O)Nc3nsc(-c4ccccc4)n3)c(C#N)c2-c2ccccc2)C1`, 16.7%.
`Cc1cccc(C(=O)Nc2ccc(C(=O)/C=C/c3ccncc3)cc2)c1`: the activity change, negative = inhibition was -100%.
